The values below come from PubChem BioAssay (EPA / NIEHS).

Read-out in assay [1]: TIMP metallopeptidase inhibitor 2 (TIMP2), TIMP2 (gene 7077)
Put plainly: BSK_KF3CT_TIMP2: BioMAP Diversity Plus: KF3CT Assay for TIMP metallopeptidase inhibitor 2 (TIMP2) Biomarker Activity (AID 2283071). To be noted: primary human keratinocytes with fibroblasts; actives raise or lower the signal. In a few lines:
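Chemicals were dosed onto human skin primary co-cultures of keratinocytes and foreskin fibroblasts, and TIMP-2 was measured by ELISA after 24 hours. Activity in either direction was fitted relative to DMSO.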

Read-out in assay [2]: Transforming growth factor beta 1 (TGFb1), TGFB1 (gene 7040)
Put plainly: BSK_KF3CT_TGFb1: BioMAP Diversity Plus: KF3CT Assay for Transforming growth factor beta 1 (TGFb1) Biomarker Activity (AID 2283072). Particulars: primary human keratinocytes with fibroblasts; actives raise or lower the signal. In a few lines: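 KF3CT co-culture (keratinocytes + fibroblasts), 24 h exposure → TGF-b1 ELISA → bidirectional fit, DMSO = baseline. Parallel SRB total-protein staining (0.1% SRB, 10% TCA fixation, 560 nm) for cytotoxicity.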

Read-out in assay [3]: C-C motif chemokine 2 (Homo sapiens) (UniProt P13500)
Put plainly: BSK_KF3CT_MCP1: BioMAP Diversity Plus: KF3CT Assay for Monocyte Chemoattractant Protein 1 (MCP1/CCL2) Biomarker Activity (AID 2283073). To be noted: primary human keratinocytes with fibroblasts; actives raise or lower the signal. The gist of the method: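 Human keratinocyte–foreskin fibroblast co-culture; MCP-1 measured by ELISA 24 h after dosing. Bidirectional fit vs DMSO; cytotoxicity tracked by SRB total protein in parallel cultures.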

Read-out in assay [4]: Matrix Metallopeptidase 9 (MMP9), MMP9 (gene 4318)
Put plainly: BSK_KF3CT_MMP9: BioMAP Diversity Plus: KF3CT Assay for Matrix Metallopeptidase 9 (MMP9) Biomarker Activity (AID 2283074). Particulars: primary human keratinocytes with fibroblasts; actives raise or lower the signal. The gist of the method: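 Values come from bidirectional fitting relative to DMSO of MMP-9 levels, which were measured by ELISA. Measurements were taken 24 h after chemical dosing of a keratinocyte and foreskin fibroblast co-culture.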

Read-out in assay [5]: urokinase plasminogen activator (uPA), PLAU (gene 5328)
Put plainly: BSK_KF3CT_uPA: BioMAP Diversity Plus: KF3CT Assay for urokinase plasminogen activator (uPA) Biomarker Activity (AID 2283075). Particulars: primary human keratinocytes with fibroblasts; actives raise or lower the signal. The gist of the method: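 Values derive from bidirectional fitting against DMSO controls. Keratinocyte/foreskin fibroblast co-cultures received chemical; 24 h later uPA was detected by ELISA, with SRB total-protein staining in parallel wells for overt cytotoxicity.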

Read-out in assay [6]: CD40, CD40 (gene 958)
The experiment in a line: BSK_LPS_CD40: BioMAP Diversity Plus: LPS Assay for CD40 Biomarker Activity (AID 2283076). To be noted: primary human HUVEC with PBMC; actives raise or lower the signal. The gist of the method: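 HUVEC plus PBMC co-culture stimulated with LPS; CD40 quantified by ELISA 24 h after compound dosing. Fitting was bidirectional relative to DMSO. SRB staining of parallel cultures flagged overt cytotoxicity.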

Read-out in assay [7]: E-selectin (Homo sapiens) (UniProt P16581)
Put plainly: BSK_LPS_Eselectin: BioMAP Diversity Plus: LPS Assay for Eselectin Biomarker Activity (AID 2283077). To be noted: primary human HUVEC with PBMC; actives raise or lower the signal. The gist of the method: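 Human umbilical vein endothelial cells co-cultured with PBMC under LPS stimulation; cell-surface E-selectin measured by ELISA 24 h after dosing. Change in either direction versus DMSO, with SRB total-protein staining in parallel cultures for cytotoxicity.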

Read-out in assay [8]: Interleukin-8 (IL8), CXCL8 (gene 3576)
The experiment in a line: BSK_LPS_IL8: BioMAP Diversity Plus: LPS Assay for Interleukin-8 (IL8) Biomarker Activity (AID 2283078). Particulars: primary human HUVEC with PBMC; actives raise or lower the signal. In a few lines: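 Human umbilical vein endothelial cells co-cultured with PBMC, LPS-stimulated, exposed to compound for 24 h. IL-8 quantified by ELISA; fitted in both directions against DMSO, with SRB total-protein staining of parallel cultures for cytotoxicity.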

The nature of assay [9]: BSK_LPS_SRB: Viability Assessment in the BioMAP Diversity Plus: LPS Assay (AID 2283079).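 Also: total protein by sulforhodamine B absorbance as a cytotoxicity measure; measured one day after compound addition; fitted in both directions against DMSO so loss or gain of signal counts.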 Particulars: primary human HUVEC with PBMC. In a few lines: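 Co-culture of human umbilical vein endothelial cells and PBMC, read 24 h after dosing. Total protein by 0.1% SRB staining after 10% TCA fixation, absorbance at 560 nm; bidirectional fit against DMSO.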
Read-out in assay [10]: Interleukin-1 alpha (IL1a), IL1A (gene 3552)
Put plainly: BSK_LPS_IL1a: BioMAP Diversity Plus: LPS Assay for Interleukin-1 alpha (IL1a) Biomarker Activity (AID 2283080). Particulars: primary human HUVEC with PBMC; actives raise or lower the signal. The gist of the method: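 Human umbilical vein endothelial cells co-cultured with PBMC and stimulated with LPS; IL-1a measured by ELISA 24 h after dosing. Bidirectional fitting against DMSO; cytotoxicity checked by SRB staining in parallel cultures.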

Read-out in assay [11]: Monocyte Chemoattractant Protein-1 (MCP1), CCL2 (gene 6347)
The experiment in a line: BSK_LPS_MCP1: BioMAP Diversity Plus: LPS Assay for Monocyte Chemoattractant Protein-1 (MCP1) Biomarker Activity (AID 2283081). Particulars: primary human HUVEC with PBMC; actives raise or lower the signal. In a few lines:
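Human umbilical vein endothelial cells co-cultured with PBMC, LPS-stimulated; secreted MCP-1 measured by ELISA 24 h after compound addition. Bidirectional curve fitting against DMSO baseline; SRB total-protein staining in parallel cultures for cytotoxicity.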

Assay [12] is described as follows: BSK_LPS_PGE2: BioMAP Diversity Plus: LPS Assay for Prostaglandin E2 (PGE2) Biomarker Activity (AID 2283082). Particulars: primary human HUVEC with PBMC; actives raise or lower the signal. The gist of the method:
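Compounds were added to the LPS co-culture of endothelium and PBMC, and PGE2 was measured by ELISA after 24 h. Responses in either direction were fitted with DMSO as baseline.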

Read-out in assay [13]: Tumor necrosis factor (Homo sapiens) (UniProt P01375)
Put plainly: BSK_LPS_TNFa: BioMAP Diversity Plus: LPS Assay for Tumour Necrosis Factor alpha (TNFa) Biomarker Activity (AID 2283085).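 As to AC50: TNFa protein level quantified by ELISA in the co-culture.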 Particulars: primary human HUVEC with PBMC; actives raise or lower the signal. In a few lines:
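Cells (umbilical vein endothelium plus peripheral blood mononuclear cells) were dosed with chemical, incubated 24 h, then TNFa was quantified by ELISA; values derive from bidirectional fitting with DMSO as baseline.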

Read-out in assay [14]: Vascular cell adhesion molecule 1 (VCAM1), VCAM1 (gene 7412)
Put plainly: BSK_LPS_VCAM1: BioMAP Diversity Plus: LPS Assay for Vascular cell adhesion molecule 1 (VCAM1) Biomarker Activity (AID 2283086). Particulars: primary human HUVEC with PBMC; actives raise or lower the signal. The gist of the method: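 Cells are dosed in an LPS-stimulated endothelial/mononuclear co-culture and, after 24 h, VCAM-1 is quantified by ELISA. Activity in either direction is fitted relative to the DMSO negative control.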

Read-out in the next assay: CD38, CD38 (gene 952)
Put plainly: BSK_SAg_CD38: BioMAP Diversity Plus: SAg Assay for CD38 Biomarker Activity (AID 2283087). Particulars: primary human HUVEC with PBMC; actives raise or lower the signal. The gist of the method:
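CD38 quantified by ELISA (fluorescence) in a superantigen-activated endothelial cell–PBMC co-culture at 24 h post-dose. Activity fitted in both directions relative to DMSO; parallel SRB and Alamar Blue cytotoxicity read-outs.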

Read-out in assay [15]: CD40, CD40 (gene 958)
Put plainly: BSK_SAg_CD40: BioMAP Diversity Plus: SAg Assay for CD40 Biomarker Activity (AID 2283088). To be noted: primary human HUVEC with PBMC; actives raise or lower the signal. The gist of the method: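 HUVEC plus PBMC co-culture, superantigen-activated, with CD40 read by ELISA 24 h after dosing. Curves fitted in both directions against DMSO. Overt cytotoxicity checked by parallel SRB total-protein staining.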

Read-out in the next assay: CD69, CD69 (gene 969)
The experiment in a line: BSK_SAg_CD69: BioMAP Diversity Plus: SAg Assay for CD69 Biomarker Activity (AID 2283089).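 As to AC50: cell surface CD69 protein quantified by ELISA with fluorescence detection.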 Particulars: primary human HUVEC with PBMC; actives raise or lower the signal. The gist of the method: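 ELISA, fluorescence read-out: CD69 on human umbilical vein endothelial cell + PBMC co-culture, 24 h post-dosing. Gain or loss of signal fitted bidirectionally against DMSO baseline.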

Read-out in assay [16]: Monocyte Chemoattractant Protein-1 (MCP1), CCL2 (gene 6347)
The experiment in a line: BSK_SAg_MCP1: BioMAP Diversity Plus: SAg Assay for Monocyte Chemoattractant Protein-1 (MCP1) Biomarker Activity (AID 2283090). To be noted: primary human HUVEC with PBMC; actives raise or lower the signal. In a few lines: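 Values derive from bidirectional fitting of ELISA-measured MCP1 against DMSO controls. Readings were taken 24 h after dosing human vascular endothelial cells co-cultured with peripheral blood mononuclear cells under superantigen stimulation.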

Read-out in assay [17]: Macrophage colony-stimulating factor (MCSF), CSF1 (gene 1435)
Put plainly: BSK_LPS_MCSF: BioMAP Diversity Plus: LPS Assay for Macrophage colony-stimulating factor (MCSF) Biomarker Activity (AID 2283083). Particulars: primary human HUVEC with PBMC; actives raise or lower the signal. The gist of the method: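 HUVEC–PBMC co-culture, M-CSF measured by ELISA 24 h after chemical dosing. Fitted in both directions relative to DMSO as negative control; overt cytotoxicity assessed by SRB total-protein staining in parallel cultures.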

Activity calls are given as the source filed them. The calls were made as follows: active = hit-call score of the fitted dose curve at least 0.9, where 1 is the maximum; inactive = score below 0.9.

Sequence of E-selectin (Homo sapiens) (P16581 whole entry, looked up): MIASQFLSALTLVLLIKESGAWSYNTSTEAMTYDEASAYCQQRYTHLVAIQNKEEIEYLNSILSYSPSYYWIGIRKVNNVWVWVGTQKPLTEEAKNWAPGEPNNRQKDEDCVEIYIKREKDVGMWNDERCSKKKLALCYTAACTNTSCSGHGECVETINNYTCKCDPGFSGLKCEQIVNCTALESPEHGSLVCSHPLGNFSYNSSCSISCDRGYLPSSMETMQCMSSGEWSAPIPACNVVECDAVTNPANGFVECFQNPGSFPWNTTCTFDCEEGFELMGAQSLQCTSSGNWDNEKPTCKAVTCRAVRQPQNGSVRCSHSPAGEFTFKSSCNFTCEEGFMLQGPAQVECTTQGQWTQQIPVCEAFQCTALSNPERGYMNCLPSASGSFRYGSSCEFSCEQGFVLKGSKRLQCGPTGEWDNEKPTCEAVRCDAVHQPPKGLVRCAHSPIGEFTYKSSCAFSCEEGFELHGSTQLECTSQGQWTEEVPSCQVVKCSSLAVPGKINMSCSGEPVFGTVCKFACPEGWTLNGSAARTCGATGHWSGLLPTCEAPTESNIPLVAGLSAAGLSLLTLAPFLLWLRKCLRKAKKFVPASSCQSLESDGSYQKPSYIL
Sequence of Tumor necrosis factor (Homo sapiens) (P01375 whole entry, looked up): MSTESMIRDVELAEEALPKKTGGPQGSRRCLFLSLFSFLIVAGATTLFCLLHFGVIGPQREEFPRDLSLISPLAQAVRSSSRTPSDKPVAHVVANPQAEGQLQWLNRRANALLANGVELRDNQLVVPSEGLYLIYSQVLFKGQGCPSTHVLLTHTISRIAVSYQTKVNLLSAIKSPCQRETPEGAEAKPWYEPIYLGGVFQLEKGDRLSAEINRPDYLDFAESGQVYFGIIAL

For the molecule `c1ccc(OP(Oc2ccccc2)Oc2ccccc2)cc1`, the outcome is “inactive” in assay [1]; “inactive” in assay [2]; “inactive” in assay [3]; “inactive” in [4]; “inactive” in assay [5]; “inactive” in the assay with CD40, CD40 (gene 958) [6]. The outcome in assay [7], in assay [8], in assay [9], in assay [10], in assay [11] and in assay [12] was inactive. Also, the outcome in [13] is “inactive”; in assay [14], “inactive”; with CD38, CD38 (gene 952) it was “inactive”; with CD40, CD40 (gene 958) [15], “inactive”; with CD69, CD69 (gene 969) it was “inactive”; in [16] it was “inactive”.
`c1nc[nH]n1`: the outcome was “inactive” in assay [1]; “inactive” in assay [2]; “inactive” in [3]; “inactive” in assay [4]; “inactive” in [5]; “inactive” in the assay with CD40, CD40 (gene 958) [6]. Besides, the outcome in assay [7], in assay [8], in [9], in [10], in assay [11] and in assay [12] was inactive. Further, the outcome was “inactive” in assay [13]; “inactive” in assay [14]; “inactive” in the assay with CD38, CD38 (gene 952); “inactive” with CD40, CD40 (gene 958) [15]; “inactive” with CD69, CD69 (gene 969); “inactive” in assay [16].
For the molecule `Nc1cc2c3c(c1)C(c1ccccc1)=N[C@@H](NC(=O)c1cccnc1)C(=O)N3CC2`, the outcome in [1] is “inactive”; in assay [2] it was “inactive”; in assay [3], “inactive”; in assay [4] it was “inactive”; in assay [5], “inactive”; in the assay with CD40, CD40 (gene 958) [6], “inactive”. The result in assay [7], in assay [8], in assay [9], in assay [10], in assay [11] and in [17] was inactive. The outcome in [14] was “inactive”; with CD38, CD38 (gene 952), “inactive”. Besides, the AC50 was 1.46 µM (active) in [13]; 3.97 µM (active) with CD40, CD40 (gene 958) [15]; 0.837 µM (active) in the assay with CD69, CD69 (gene 969).
